Source: PubChem BioAssay (EPA / NIEHS)
Records with an inconclusive call do not appear. Calls of active or inactive are those of the source. How the source made its calls, unless noted: active means hit-call score of the fitted dose curve at least 0.9, where 1 is the maximum; inactive means score below 0.9.

How the values were obtained:
[1] = read-out: Transforming Growth Factor (TGFB1), TGFB1 (gene 7040); assay: LTEA_HepaRG_TGFB1: Life Technologies and Expression Analysis (LTEA) Assay for Transforming Growth Factor (TGFB1) Transporter using HepaRG (AID 2283533); settings: mRNA level, 48 h; actives raise or lower the signal
How it was run: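 qRT-PCR readout of TGFB1 transcript in HepaRG lysates, normalized to three housekeeping genes; gain or loss of signal fitted relative to 0.5% DMSO vehicle. Exposure: 48 h, 8-point curve from 100 uM, duplicate wells.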

TIMP1, TIMP1 (gene 7076) = assay: LTEA_HepaRG_TIMP1: Life Technologies and Expression Analysis (LTEA) Assay for TIMP1 using HepaRG (AID 2283534); settings: mRNA level, 48 h; actives raise or lower the signal
How it was run: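 HepaRG, 48 h exposure, 8-pt half-log series from 100 uM in 0.5% DMSO, duplicates; TIMP1 transcript by Fluidigm qRT-PCR, housekeeping-normalized; bidirectional curve fit vs DMSO baseline.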

[2] = read-out: Tumor necrosis factor receptor 1 (TNFRSF1A), TNFRSF1A (gene 7132); assay: LTEA_HepaRG_TNFRSF1A: Life Technologies and Expression Analysis (LTEA) Assay for Tumor necrosis factor receptor 1 (TNFRSF1A) using HepaRG (AID 2283535); settings: mRNA level, 48 h; actives raise or lower the signal
How it was run: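 HepaRG, 48 h plating then 48 h chemical exposure, serum-free induction media; 8-pt CRC from 100 uM, half-log, 0.5% DMSO vehicle, duplicates. Readout: TaqMan qRT-PCR (Fluidigm), housekeeping-gene normalized; bidirectional fit vs DMSO.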

[3] = read-out: Thyroid Hormone Responsive (THRSP), THRSP (gene 7069); assay: LTEA_HepaRG_THRSP: Life Technologies and Expression Analysis (LTEA) Assay for Thyroid Hormone Responsive (THRSP) using HepaRG (AID 2283536); settings: mRNA level, 48 h; actives raise or lower the signal
How it was run: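 qRT-PCR read-out (Fluidigm TaqMan), housekeeping-normalized (ACTB/GAPDH/POLR2A). HepaRG, 48 h chemical exposure, 8-pt half-log series from 100 uM in 0.5% DMSO, duplicates. Bidirectional curve fit vs 0.5% DMSO baseline.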

[4] = read-out: Cellular tumor antigen p53 (Homo sapiens) (UniProt P04637); assay: LTEA_HepaRG_TP53: Life Technologies and Expression Analysis (LTEA) Assay for Tumor Protein P53 (TP53) using HepaRG (AID 2283537); settings: mRNA level, 48 h; actives raise or lower the signal
How it was run: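 TP53 transcript measured by qRT-PCR, normalized to three housekeeping genes, after 48 h treatment of human HepaRG cultures with chemicals from 100 uM downward in half-log steps (0.5% DMSO vehicle, serum-free induction medium). Up- or down-regulation fitted against DMSO.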

[5] = read-out: UDP glucuronosyltransferase (UGT1A6), UGT1A6 (gene 54578); assay: LTEA_HepaRG_UGT1A6: Life Technologies and Expression Analysis (LTEA) Assay for UDP glucuronosyltransferase (UGT1A6) using HepaRG (AID 2283539); settings: mRNA level, 48 h; actives raise or lower the signal
How it was run: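 qRT-PCR readout of UGT1A6 mRNA (normalized to ACTB/GAPDH/POLR2A) in differentiated HepaRG cells after 48 h chemical exposure; 8 concentrations, top 100 uM, half-log steps, 0.5% DMSO. Bidirectional curve fit relative to DMSO baseline.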

[6] = read-out: X-box binding protein 1 (XBP1), XBP1 (gene 7494); assay: LTEA_HepaRG_XBP1: Life Technologies and Expression Analysis (LTEA) Assay for X-box binding protein 1 (XBP1) using HepaRG (AID 2283540); settings: mRNA level, 48 h; actives raise or lower the signal
How it was run: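 HepaRG, 48 h exposure, 8-pt half-log CRC top 100 uM, 0.5% DMSO vehicle, duplicates. Readout: TaqMan qRT-PCR of XBP1 mRNA, housekeeping-normalised (ACTB/GAPDH/POLR2A); bidirectional fit vs DMSO baseline.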

[7] = LTEA_HepaRG_LDH_cytotoxicity: Cytotoxicity Assessment in the Life Technologies and Expression Analysis (LTEA) Assay (AID 2283563; active means hit-call score of the fitted dose curve at least 0.9, where 1 is the maximum;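 on AC50: LDH activity released into spent culture medium as a marker of cell death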)
How it was run: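 HepaRG (human liver line), 48 h exposure, 8-pt half-log series from 100 uM, 0.5% DMSO vehicle, duplicates. Read-out: LDH in spent medium. Positive-direction fit vs DMSO baseline.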

[8] = read-out: UDP glucuronosyltransferase (UGT1A1), UGT1A1 (gene 54658); assay: LTEA_HepaRG_UGT1A1: Life Technologies and Expression Analysis (LTEA) Assay for UDP glucuronosyltransferase (UGT1A1) using HepaRG (AID 2283538); settings: mRNA level, 48 h; actives raise or lower the signal
How it was run: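 HepaRG, 48 h chemical exposure (top 100 uM, half-log 8-pt, 0.5% DMSO vehicle), duplicate wells; qRT-PCR (TaqMan, Fluidigm array) for UGT1A1 mRNA, housekeeping-normalized; bidirectional curve fit vs DMSO baseline.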

[9] = ATG_XTT_Cytotoxicity: Cytotoxicity Assessment in the Attagene TRANS-FACTORIAL HepG2 Assay (AID 2283584; active means hit-call score of the fitted dose curve at least 0.9, where 1 is the maximum)
How it was run: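 XTT readout of cell number in transfected HepG2 cells, 24 h post-dosing; DMSO serves as negative control and baseline, with activity taken as loss of viability signal.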

Measured: AC50

Sequence of Cellular tumor antigen p53 (Homo sapiens) (P04637 whole entry, looked up): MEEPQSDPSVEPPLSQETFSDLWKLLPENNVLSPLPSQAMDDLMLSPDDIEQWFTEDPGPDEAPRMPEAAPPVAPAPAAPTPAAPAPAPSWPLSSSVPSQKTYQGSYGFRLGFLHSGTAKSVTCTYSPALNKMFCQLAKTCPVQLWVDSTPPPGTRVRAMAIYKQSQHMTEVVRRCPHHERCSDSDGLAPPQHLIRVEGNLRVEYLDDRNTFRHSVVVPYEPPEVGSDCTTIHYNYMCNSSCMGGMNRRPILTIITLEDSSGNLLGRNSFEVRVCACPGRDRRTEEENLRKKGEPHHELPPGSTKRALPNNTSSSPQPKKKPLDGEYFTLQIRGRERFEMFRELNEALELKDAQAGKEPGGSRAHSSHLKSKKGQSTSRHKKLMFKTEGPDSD

COC(=O)c1ccc(I)cc1S(=O)(=O)NC(=O)Nc1nc(C)nc(OC)n1
not listed: [8] | [9]
inactive: all other assays above

c1ccc(Nc2ccccc2)cc1
inactive: all assays above

CC(=O)[C@H]1CC[C@H]2[C@@H]3CCC4=CC(=O)CC[C@]4(C)[C@H]3CC[C@]12C
active: [1] 91.8 µM | TIMP1, TIMP1 (gene 7076) 22.2 µM | [2] 90.6 µM | [8] 37.9 µM | [5] 63.7 µM | [7] 35.8 µM
inactive: [3] | [4] | [6] | [9]

S=C([S-])NCCNC(=S)[S-].[Mn+2]
active: [2] 3.32 µM | [3] 0.835 µM | [8] 2.75 µM | [5] 3.64 µM | [6] 3.17 µM | [7] 3.77 µM
inactive: [1] | TIMP1, TIMP1 (gene 7076)

c1ccc2[nH]c(-c3cscn3)nc2c1
active: [8] 25.8 µM
not listed: [1] | [4]
inactive: all other assays above

O=C(O)c1ccccc1
inactive: all assays above

Oc1ccc(C(c2ccc(O)cc2)C(Cl)(Cl)Cl)cc1
active: [1] 87.1 µM | TIMP1, TIMP1 (gene 7076) 79.2 µM | [2] 87.3 µM | [4] 90.4 µM | [8] 88.5 µM | [5] 79.2 µM | [6] 74.1 µM | [7] 76.4 µM
inactive: [3] | [9]

N[C@@H](Cc1cc(I)c(Oc2ccc(O)c(I)c2)c(I)c1)C(=O)O
active: [1] 63.2 µM | [3] 67.4 µM | [8] 40 µM | [5] 40 µM
inactive: all other assays above

N#CSCSc1nc2ccccc2s1
active: [3] 77.7 µM | [7] 75 µM
not listed: [4]
inactive: all other assays above

CCN(CC)C(=O)c1cccc(C)c1
active: [8] 16.5 µM
not listed: [4]
inactive: all other assays above

CCCCC(CC)COC(=O)c1ccccc1C(=O)O (stereo unspecified)
active: [8] 64.9 µM
inactive: all other assays above

CN(C)C(=O)Nc1ccc(Cl)c(Cl)c1
active: [3] 27.2 µM | [8] 23.5 µM | [6] 21.7 µM
inactive: all other assays above

C=CCOC(Cn1ccnc1)c1ccc(Cl)cc1Cl (stereo unspecified)
inactive: [1] | TIMP1, TIMP1 (gene 7076) | [6] | [9]
active: [2] 77.8 µM | [3] 36.2 µM | [4] 12.2 µM | [8] 77.5 µM | [5] 72.4 µM
